Experimental data taken from PubChem BioAssay (NCATS).
Values joined by “and” are separate entries in the source; they are usually repeats but may differ in a detail not shown here. Equal values may be shown once. Results filed as inconclusive are left out. Where a call stands in place of a potency, no number is given. Active and inactive are the calls of the source. Calls come from the whole dose curve; as a rule, active = well fitted curve in the direction sought with a large enough effect; inconclusive = small, poorly fitted or top-dose-only effect, or another doubt; inactive = no such curve, though single readings can be large; an effect the other way counts as inactive or inconclusive.

What was measured:
[1] = target: Tyrosine-protein kinase Yes (Homo sapiens) (UniProt P07947); assay: qHTS for small molecule inhibitors of Yes1 kinase: Primary Screen (AID 686947); note: nearly all actives have a fitted effect of over 60% in size; note: potency is the fitted concentration of half-maximal effect
Tyrosine-protein kinase Yes (Homo sapiens), sequence (P07947 whole entry, looked up): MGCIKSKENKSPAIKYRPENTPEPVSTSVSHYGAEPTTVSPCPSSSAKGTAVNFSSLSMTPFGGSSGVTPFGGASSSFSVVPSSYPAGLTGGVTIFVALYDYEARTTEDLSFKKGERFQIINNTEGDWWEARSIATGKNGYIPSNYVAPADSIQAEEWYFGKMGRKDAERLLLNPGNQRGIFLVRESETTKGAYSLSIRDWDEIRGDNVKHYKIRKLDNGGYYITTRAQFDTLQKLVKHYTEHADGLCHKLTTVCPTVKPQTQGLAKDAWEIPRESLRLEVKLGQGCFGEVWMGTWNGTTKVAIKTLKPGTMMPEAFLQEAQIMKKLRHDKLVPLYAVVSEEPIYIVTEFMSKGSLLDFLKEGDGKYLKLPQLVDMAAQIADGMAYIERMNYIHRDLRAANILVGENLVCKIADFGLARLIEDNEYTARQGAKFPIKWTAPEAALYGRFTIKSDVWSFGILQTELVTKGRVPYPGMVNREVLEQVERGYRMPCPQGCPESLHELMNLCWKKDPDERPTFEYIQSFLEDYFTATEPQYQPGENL
How it was run: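 Yes1 (4 nM) preincubated 20 min with compound, then 60 min room-temperature reaction with 0.1 mM ATP and 0.3 mg/mL poly(E4Y) in pH 7.5 Tris, 10 mM MgCl2. ADP measured by ADP-Glo luminescence, normalised to enzyme/no-enzyme controls.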

[2] = qHTS for small molecule inhibitors of Yes1 kinase: Counter Assay (AID 686950);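 note: no kinase present so only ADP-Glo detection of a fixed ADP amount is tested; luminescence from ADP-Glo reporting ADP in a fixed ATP and ADP mixture; series mostly up to about 77 µM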
How it was run: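 Luminescence read-out from ADP-Glo quantifies a fixed ADP amount (0.02 mM ADP with 0.08 mM ATP) after 60 min at room temperature; signal is normalized between DMSO wells with ATP/ADP and with 0.1 mM ATP alone.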

Row | Compound | Potency [1] | outcome [2]
1 | CCn1cc(-c2ccnc3[nH]ccc23)c(-c2cccc(NC(=O)Nc3ccc(OCc4ccccc4)cc3)c2)n1 | 9.23 µM (active) | inactive
2 | Nc1nccc(-c2c(-c3ccc(F)cc3)ncn2C2CCC(O)CC2)n1 (configuration not stated) | 0.733 µM (active) | inactive
3 | COC(=O)Nc1nc2ccc(Oc3ccc(NC(=O)Nc4ccccc4)cc3)cc2[nH]1 | inactive | inactive
4 | Fc1ccc(-c2ncn(C3CCNCC3)c2-c2ccnc(Oc3ccccc3)n2)cc1 | 11.6 µM (active) | inactive
5 | O=C(OC1CNC(C#Cc2cc3ncnc(Nc4ccc5c(ccn5Cc5cc(F)ccc5F)c4)c3s2)C1)N1CCOCC1 (configuration not stated) | 29.2 µM (active) | inactive
6 | Cc1c2ccc(N(C)c3ccnc(Nc4cccc(S(N)(=O)=O)c4)n3)cc2nn1C | 0.519 µM (active) | inactive
7 | CN1CCC(n2cnc(-c3ccc(F)cc3)c2-c2ccnc(N)n2)CC1 | 18.4 µM (active) | inactive
8 | CN1CCC(C(=O)Nc2n[nH]c3nc(-c4ccc(O)cc4)c(Br)cc23)CC1 | 36.8 µM (active) and 23.2 µM (active) | inactive
9 | NC(=O)c1cc(-c2ccncc2)cc(-c2ccccc2)c1N | 0.519 µM (active) | inactive
10 | O=C(O)c1ccc(Oc2nccc(-c3c(-c4ccc(F)cc4)ncn3C3CCNCC3)n2)cc1 | inactive | inactive
11 | c1ccc(-c2[nH]ncc2-c2ccnc(-c3ccc(OCCN4CCOCC4)cc3)c2)nc1 | 7.33 µM (active) | inactive
12 | Oc1cccc(-c2nc(-c3ccccc3)[nH]c2-c2ccncc2)c1 | 0.923 µM (active) | inactive
13 | COc1ccc(CNC(=O)c2ccc(-c3cc(-c4nnc(C)o4)ccc3C)cc2)cc1 | inactive | inactive
14 | CCn1c(-c2nonc2N)nc2cnc(Oc3cccc(NC(=O)c4ccc(N(C)C)cc4)c3)cc21 | inactive | inactive
15 | NS(=O)(=O)c1cccc(-c2cc3ccncc3cc2OCc2ccccc2)c1 | inactive | inactive
16 | CS(=O)(=O)Nc1cccc(-c2ccc3c(NC(=O)C4CC4)n[nH]c3c2)c1 | 11.6 µM (active) | inactive
17 | COc1ccc(-c2nn3ncccc3c2-c2ccnc(Nc3ccc(Cl)c(C(F)(F)F)c3)n2)cc1 | 3.68 µM (active) | inactive
18 | O=C1Nc2ccccc2C1=C1CCc2cc(O)ccc21 | 9.23 µM (active) | inactive
19 | CCc1cccc(CC)c1C=Cc1cncc(C(=O)NC)c1 | 26 µM (active) | inactive
20 | CCn1c(-c2nonc2N)nc2c(C#CC(C)(C)O)nc(CN3CCCC3)cc21 | 23.2 µM (active) | inactive
21 | COc1ccc(-c2cc(-c3cn[nH]c3-c3ccccn3)ccn2)cc1 | 14.6 µM (active) | inactive
22 | CC1=C(C(=O)Nc2ccc3n[nH]c(C)c3c2)C(c2ccc(C(F)(F)F)cc2)CC(=O)N1 (configuration not stated) | 6.54 µM (active) | inactive
23 | NS(=O)(=O)c1ccc(-c2ccc3c(NC(=O)C4CC4)n[nH]c3c2)cc1 | 1.84 µM (active) | inactive
24 | CC1=C(C(=O)Nc2ccc3[nH]ncc3c2)C(c2ccc3ccccc3c2)CC(=O)N1 (configuration not stated) | 0.582 µM (active) | inactive
25 | CN(C)C(=O)OC1CNC(C#Cc2cc3ncnc(Nc4ccc(OCc5cccc(F)c5)c(Cl)c4)c3s2)C1 (configuration not stated) | 8.23 µM (active) and 7.33 µM (active) | inactive
26 | COc1ccc(-c2cc3c(N)ncnc3o2)cc1 | 6.54 µM (active) | inactive
